ssDAF-12 act: activates DAF-12 receptor from parasite S. stercoralis. HEK293 ssDAF-12/GRIP1 lit1-tk-luc reporter, luminescence; % of 3 µM dafachronic acid response. activation, % at 6.8 µM. hit rate 1% among 370,000;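 active = activation above the mean over all tested compounds plus 3 SD, cut at about 0.9% in these data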;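 also: 0% = DMSO-only wells and 100% = 3 µM delta7-dafachronic acid wells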
hgDAF-12 ag: agonists of H. glycines DAF-12 nuclear receptor; hit rate 1.8% among 370,000; HEK293 GAL4-hgDAF12 UAS-luciferase reporter, agonist luminescence; normalized to butyrate control; activation, % at 6.8 µM;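 active = activation above a cutoff set at the mean of all screened compounds plus 3 SD, cut at about 10% in these data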;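 also: 0% = DMSO wells and 100% = sodium butyrate wells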
esBAF inh: blocks esBAF chromatin remodeling in mouse ES cells. Bmi1-luciferase knock-in reporter, 24 h; 100% = twice the neutral-well signal. hit rate 2% among 350,000. reporter increase, % at 12.5 µM; in the data active = activation above about 40%; inconclusive = no clear call, values can overlap the other calls;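 also: 0% = median of the plate's neutral control wells and 100% = double that signal; a rise in the Bmi1 reporter signal indicates esBAF inhibition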
hcDAF-12 act: activators of H. contortus DAF-12 nuclear receptor; HEK293 hcDAF-12 lit1-tk-luc reporter, luminescence; 0% DMSO, 100% Δ7-dafachronic acid; activation, % at 6.8 µM; hit rate 1.4% among 370,000; AID 652067;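 active = activation above the mean of all tested compounds plus 3 SD, cut at about 5.5% in these data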;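 also: 100% = response to 3 µM Δ7-dafachronic acid high control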
DAX1 StAR inh: inhibitors of DAX1 repression of SF-1 activated StAR promoter; HEK293T StAR-luciferase reporter, SF-1/DAX-1 repression relief; inhibition, % at 6.8 µM; hit rate 1.1% among 370,000; AID 652010;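 active = inhibition above the mean over all tested compounds plus 3 SD, cut at about 3.6% in these data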;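 also: 0% = DAX-1 cells with DMSO and 100% = cells lacking DAX-1 with DMSO; higher inhibition means more luminescence from relief of DAX-1 repression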
Wnt bcat act: Wnt/beta-catenin pathway activation | AID 743398 | activation, % at 9.35 µM | hit rate 1.2% among 300,000 | Wnt/beta-catenin reporter cell assay, activator, plate reader; in the data active = activation above about 30%, passing the limit was not always enough; inconclusive = no clear call, values can overlap the other calls;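 also: 0% = neutral control wells and 100% = positive control wells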
Active calls of the source: *; ? = inconclusive; . = no result shown. Only some compounds are listed: those with a hit (about 4.2% of all), similar ones and a draw of the others.

SMILES	ssDAF-12 act	hgDAF-12 ag	esBAF inh	hcDAF-12 act	DAX1 StAR inh	Wnt bcat act
C[C@H](CO)N1C[C@H](C)[C@H](CN(C)Cc2ccncc2)Oc2c(NC(=O)C3CC3)cccc2C1=O	.	.	2.3	.	.	.
O=C(COC(=O)c1ccc([N+](=O)[O-])o1)Nc1ccc(F)cc1	-1.0	0.3	-7.8	-0.4	-2.0	-1.8
Nc1ccccc1C(=O)Nc1cccc2ccccc12	-0.4	1.4	65.1*	-0.6	-0.3	0.1
N#C[C@@H]1[C@@H](c2ccc(C#Cc3ccccc3F)cc2)[C@@H](CO)N1C(=O)C1CCCCC1	.	.	50.9*	.	.	.
O=C(Nc1ccc(F)cc1)c1cc2ccccc2o1	1.6*	10.0	46.6*	6.5*	1.1	15.5
Cc1cc(C(=O)Nc2nc3ccc(S(C)(=O)=O)cc3s2)c(C)o1	-0.3	4.9	53.1*	1.8	-0.4	13.1
N#Cc1ccccc1NC(=O)c1ccc2c(Cl)c3c(nc2c1)CCCC3	-0.6	4.3	79.9*	0.3	1.4	.
O=C(/C=C/c1ccc(O)c(O)c1)c1ccccc1O	-0.5	9.1	.	0.9	0.6	46.6*
CCCNC(=O)C[C@H]1C[C@@H]2c3cc(NC(=O)Nc4ccccc4F)ccc3O[C@@H]2[C@H](CO)O1	.	.	1.7	.	.	.
Cc1cccc(C(=O)NCC(=O)OCC(=O)NC2CCCCCCC2)c1	-1.7	-0.5	0.9	1.1	1.8	0.2
Cc1cc(OCc2ccc(C(=O)n3cccn3)o2)ccc1Cl	0.1	5.8	.	0.9	0.5	46.8*
N=c1c2c(ncn1CCCO)Oc1c(ccc3ccccc13)C2c1ccccc1 (stereo unspecified)	-1.5	-0.7	.	-2.7	-0.4	42.5*
O=C(CSc1ccsc1[N+](=O)[O-])NCc1ccco1	-1.2	-1.7	.	1.8	0.4	32.9*
O=C(NCc1ccc(Cl)cc1Cl)c1ccccn1	-1.4	-0.1	-7.5	-2.4	-0.9	.
Cc1ccc(SCC(=O)NCCc2ccccc2)cc1	1.7*	-1.1	12.7	0.1	-0.1	0.0
CSc1nnc(NC(=O)c2ccco2)s1	-0.5	3.8	13.3	1.6	0.7	0.1
COc1ccccc1CN1[C@H](CO)[C@H]2c3ccccc3N(C(=O)C3CCCCC3)C[C@H]21	.	.	-5.4	.	.	.
CN(C)C(=O)C[C@@H]1C=C[C@@H](NC(=O)Nc2cccc(F)c2)[C@H](CO)O1	.	.	1.1	.	.	.
COc1cccc(NC(=O)N(C)C[C@@H]2Oc3cc(C#Cc4ccc(F)cc4)ccc3S(=O)(=O)N([C@@H](C)CO)C[C@H]2C)c1	.	.	-7.7	.	.	.
CN(C)c1ccc(/C=N/NC(=O)c2ccn(C)n2)cc1	-0.8	5.1	.	4.9	1.2	34.0*
O=Cc1cn(-c2ccccc2)nc1-c1ccc2c(c1)OCCO2	-0.4	9.0	49.6*	0.3	2.0	.
Cc1[nH]n(-c2ccccc2)c(=O)c1C=NCC1CCCO1 (stereo unspecified)	1.0*	3.5	11.3	0.7	1.4	-2.5
CSc1nc2sc3c(c2c(=O)n1C)CCC3	-0.8	-2.1	5.7	-0.5	-0.5	-0.5
C[C@H](CO)N1C[C@H](C)[C@@H](CN(C)S(=O)(=O)c2ccccc2)Oc2ccc(N(C)C)cc2CC1=O	.	.	3.0	.	.	.
CCOc1ccc(C(=O)/C=C/c2ccc(SC)cc2)cc1	-2.2	-3.4	3.1	-1.2	-0.6	-0.4
SMILES	ssDAF-12 act	hgDAF-12 ag	esBAF inh	hcDAF-12 act	DAX1 StAR inh	Wnt bcat act
CN1C[C@@H]2[C@H](c3ccccc31)[C@@H](CO)N2C(=O)C1CCCC1	.	.	-1.1	.	.	.
CCCSc1nc(N)nc(-c2cccs2)c1C#N	-1.0	5.2	47.7*	0.1	0.1	.
CCOc1ccc(S(=O)(=O)Nc2cc(SCC(=O)O)c(O)c3ccccc23)cc1	1.5*	-3.5	-5.4	0.3	-1.3	-0.2
CNC[C@H]1Oc2cc(C#Cc3ccc(OC)cc3)ccc2S(=O)(=O)N([C@@H](C)CO)C[C@@H]1C	.	.	-2.5	.	.	.
Cc1c(C(=O)Nc2nc3ccccc3[nH]2)cccc1[N+](=O)[O-]	1.5*	7.8	.	5.3	1.6	24.9
O=C(N/N=C/c1c[nH]c2ccccc12)c1cc(Br)ccc1O	1.3*	9.9	23.7	5.3	0.2	0.1
Cc1ccc2c(COC(=O)c3n[nH]c4ccccc34)cc(=O)oc2c1	-0.5	1.6	69.1*	-0.3	1.5	.
O=C(NCCCn1cccn1)c1cc(COc2ccccc2)on1	0.1	8.1	81.6*	1.8	2.8	?
CCS(=O)(=O)Nc1ccc2c(c1)C(=O)N(C)C[C@H](OC)[C@@H](C)CN(C(=O)COC)[C@@H](C)CO2	.	.	-2.1	.	.	.
Cc1cc(C(C)(C)C)ccc1Oc1cccc2c1S(=O)(=O)N(C1CCCC1)CC(COCc1ccccc1)O2 (stereo unspecified)	0.0	3.2	4.6	-0.3	3.6*	-4.5
CC1CCc2c(sc(/N=C/c3ccco3)c2C(N)=O)C1 (stereo unspecified)	-1.1	2.7	.	0.4	1.5	44.6*
COc1ccc(C2=NNC(c3cccs3)=Nc3ccc(OC)cc32)cc1	-0.1	8.4	64.3*	2.5	0.3	.
Cc1cc(C(=O)Nc2cccc3cccnc23)ccc1[N+](=O)[O-]	0.4	3.8	49.0*	5.9*	-0.2	7.9
CCCCCc1ccc(-c2nnc(N)s2)cc1	-0.2	7.7	?	1.9	0.9	-0.8
C[C@H](CO)N1C[C@H](C)[C@@H](CN(C)C(=O)Nc2ccccc2)Oc2ccc(NS(=O)(=O)c3cn(C)cn3)cc2CC1=O	.	.	-5.1	.	.	.
CCOC(=O)N1Cc2cc3ccccc3nc2C1	0.9*	8.9	.	4.5	2.2	8.6
CCS(=O)(=O)N[C@H]1C=C[C@@H](CC(=O)NCc2ccc(Cl)cc2)O[C@@H]1CO	.	.	3.5	.	.	.
CCCC(=O)Nc1ccc2c(c1)OC[C@@H](C)NC[C@@H](C)[C@@H](OC)CN(C)C2=O	.	.	-2.5	.	.	.
CC(C)NC(=O)N[C@@H]1CC[C@H](CCNS(=O)(=O)c2ccc(Cl)cc2)O[C@@H]1CO	.	.	1.1	.	.	.
C[C@H](CO)N1C[C@H](C)[C@H](CN(C)C(=O)CN(C)C)Oc2cc(C3=CCCCC3)ccc2S1(=O)=O	.	.	-11.7	.	.	.
C[C@H](CO)N1C[C@H](C)[C@@H](CN(C)C(=O)Nc2ccc3c(c2)OCO3)Oc2ccc(NS(=O)(=O)c3cccs3)cc2CC1=O	.	.	4.7	.	.	.
COc1cc(CNc2ccc3[nH]c(=O)[nH]c3c2)ccc1OCc1ccc(C)cc1	0.8	11.5*	54.6*	4.2	1.9	44.2*
NS(=O)(=O)c1ccc(N/C=C\C(=O)c2ccc3ccccc3c2)cc1	-0.3	2.0	19.3	2.1	1.2	-0.8
C[C@@H]1CN([C@H](C)CO)C(=O)c2cccc(NC(=O)c3nc4ccccc4s3)c2O[C@H]1CN(C)C(=O)Nc1ccc(C(F)(F)F)cc1	.	.	2.4	.	.	.
O=C(N/N=C/c1cc(Cl)ccc1O)c1ccccc1Br	1.5*	-4.2	.	-2.9	-0.2	28.8
CCC(C)c1ccc(NC(=S)NCc2cccs2)cc1 (stereo unspecified)	-1.4	6.9	8.3	0.4	0.9	.
O=C(NC(=S)NCc1ccccc1)c1cccnc1	1.0*	1.6	3.8	3.7	0.1	-0.5
